Most compounds without a hit are left out; they make up all but 3.5% or so of the library.
GPR151 ag: activators of human GPR151, primary screen, cell-based, PathHunter beta-arrestin, luminescence. G-protein coupled receptor 151 (Homo sapiens), Q8TDV0. PathHunter beta-arrestin GPR151 cells. activation, % at 11.2 µM. AID 1508602, 2020. 650,000 tested, 1% active; in the data active = activation above about 4.9%;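 also: 0% = median of compound wells and 100% = cells with positive control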
FBW7 act: FBW7 E3 ligase activators, primary screen, biochemical, AlphaScreen, human; normalized activity (activation), % at 26.1 µM; 650,000 tested, 0.13% active; F-box/WD repeat-containing protein 7 (Homo sapiens), Q969H0; AID 1259310, 2017; AlphaScreen FBW7–phospho-cyclin E peptide binding, activator screen; in the data active = normalized activity above about 1.9%;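 also: purified mutant Fbw7 with reduced substrate affinity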
TEAD-YAP inh: TEAD-YAP interaction inhibition, primary screen, TEAD-YAP interaction inhibitor project, luminescence, HEK-TIYL cells. TEAD-Gal4/YAP UAS-luciferase luminescence. inhibition, % at 9.12 µM. 640,000 tested, 1.4% active. AID 1259422, 2018; in the data active = inhibition above about 32%;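 also: 0% = median of test compound wells and 100% = reference inhibitor wells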
MITF primary: MITF inhibitors, primary screen, biochemical, AlphaScreen, human; AID 1259374, 2018; 650,000 tested, 0.91% active; inhibition, % at 2.6 µM; AlphaScreen MITF homodimerization, bead proximity signal; in the data active = inhibition above about 50%;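 also: 0% = vehicle wells with protein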
Target sequence (O75030 whole entry, looked up): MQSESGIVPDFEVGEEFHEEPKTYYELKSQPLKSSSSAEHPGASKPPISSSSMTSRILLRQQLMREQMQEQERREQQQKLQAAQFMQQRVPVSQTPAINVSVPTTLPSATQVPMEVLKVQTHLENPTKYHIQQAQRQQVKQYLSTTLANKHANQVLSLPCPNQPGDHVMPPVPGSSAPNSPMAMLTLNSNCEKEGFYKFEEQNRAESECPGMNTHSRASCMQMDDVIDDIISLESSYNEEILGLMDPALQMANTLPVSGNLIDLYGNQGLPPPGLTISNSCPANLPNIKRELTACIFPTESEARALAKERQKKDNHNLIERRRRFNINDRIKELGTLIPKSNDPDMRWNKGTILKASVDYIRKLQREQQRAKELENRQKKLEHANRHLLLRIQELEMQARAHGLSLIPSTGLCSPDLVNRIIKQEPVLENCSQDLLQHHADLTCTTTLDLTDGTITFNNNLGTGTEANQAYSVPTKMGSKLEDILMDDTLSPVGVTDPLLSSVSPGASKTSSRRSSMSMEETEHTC
Numbers without * were called inactive.

SMILES	GPR151 ag	FBW7 act	TEAD-YAP inh	MITF primary
O=C1NC(=O)N(c2ccccc2F)C(=O)/C1=C/c1ccc(I)o1	0	0	5	52*
N#Cc1cc2c(N)c(C(=O)c3ccc4c(c3)OCO4)sc2nc1N	1	5.1*	-1	-1
Oc1c(C(c2ccccc2Cl)N2CCOCC2)ccc2cccnc12 (centres undefined)	-1	0	84*	62*
Cc1ccc2nc(-c3ccccn3)[nH]c2c1	-8	-2	64*	-3
COc1cc(NC(=O)c2cnc(N3CCN(c4ccccn4)CC3)c3ccccc23)cc(OC)c1OC	1	0	78*	6
O=S(/C=C(\F)C(F)(F)C(F)(F)C(F)F)Cc1ccccc1 (centres undefined)	2	0	50*	-3
CCOc1ccc(C)cc1S(=O)(=O)Nc1ccc(F)cc1	-2	0	-9	-1
CCOC(=O)C(O)(c1ccc(N(CC)C(=O)c2ccccc2)cc1)C(F)(F)F (centres undefined)	-1	2.6*	3	18
Cc1ccc(Cl)cc1NC(=O)CN1C(=O)CN(C)C1=O	0	0	14	3
CCCOC(=O)c1cccc(NC(=O)COc2ccc(C)cc2Br)c1	-1	1	92*	-5
CCOC(=O)c1ccc(-n2c(C)cc(/C=C3\SC(=Nc4ccccc4)N(C4CCCCC4)C3=O)c2C)cc1	2	0	-4	-7
O=C(/C=C/c1ccco1)NC(=S)NCc1cccnc1	0	1	47*	28
CCCC1=Nc2cc(C(=O)NCCOC)ccc2Sc2ccccc21	0	0	51*	9
CCCCOc1ccc(/C=C2\N=C(c3cc([N+](=O)[O-])ccc3Cl)OC2=O)cc1	0	0	-1	-3
COc1ccc(Cl)cc1NS(=O)(=O)c1ccc(OC)c(C)c1C	0	0	42*	9
COc1ccc(CNc2ccc(Nc3ccccc3)cc2)cc1	-1	0	-2	31
COc1ccc(-c2nnc3n2N=C(c2ccc(C)cc2)CS3)cc1OC	-2	0	52*	15
CC(NC(=O)CSc1nnc(-c2ccco2)o1)C12CC3CC(CC(C3)C1)C2 (centres undefined)	-2	1	-9	20
CC1=NN(C(N)=S)C(=O)C1N=Nc1ccccc1O (centres undefined)	0	-3	-16	58*
Cc1ccccc1CN1CCc2nnc(C(C)NC(=O)COc3ccccc3)n2CC1 (centres undefined)	-1	1	-8	23
CCN(CC)CC#CC(CC)(CC)OC(C)=O	1	0	-4	-21
CC(=O)NC(c1ccc([N+](=O)[O-])cc1)c1ccc2cccnc2c1O (centres undefined)	2	0	84*	-21
COc1ccc(S(=O)(=O)N(CC(=O)N2CCOCC2)Cc2ccccc2)cc1C	1	0	4	-24
Cc1c(/C=N/Nc2cccc3cccnc23)c(=O)n(-c2ccccc2)n1C	-5	0	88*	19
O=S(=O)(NCc1ccco1)c1cccc2c(S(=O)(=O)NCc3ccco3)cccc12	0	0	-1	11
SMILES	GPR151 ag	FBW7 act	TEAD-YAP inh	MITF primary
Cc1ccccc1-c1ccc(N2CCN(C(=O)C3CCN(S(C)(=O)=O)CC3)CC2)nn1	1	0	-18	-10
COc1ccc(/C=N/n2c(-c3cccnc3)n[nH]c2=S)c(OC)c1OC	0	0	-3	21
COC(=O)c1c(C)oc2ccc(NS(=O)(=O)c3ccc(C)cc3)cc12	1	0	56*	-1
COc1cccc(-c2nn3c(COc4ccccc4)nnc3s2)c1	1	0	0	5
CN1C(=O)N(C)C2C1NNC(=S)N2C (centres undefined)	-1	0	61*	11
CC(C)(C)c1ccc(C2CC(=O)C=C(O)C2)cc1 (centres undefined)	1	1	54*	18
Cc1c2c(=O)n(-c3nc4ccccc4s3)[nH]c2cc(=O)n1Cc1ccccc1Cl	0	0	9	91*
Cc1cc(NC(=O)CSc2nc(Nc3ccc4c(c3)OCO4)c3ccccc3n2)n[nH]1	1	0	50*	9
CCSc1nnc(NC(=O)CSc2ncnc3ccccc23)s1	1	0	0	-2
Cc1ccc(-n2c(-c3ccc(Cl)cc3)c[n+]3c2CCC3)cc1	2	0	64*	-6
c1ccc2c(c1)OCC(c1nc3ccc(-c4ncnc5[nH]ccc45)cc3[nH]1)O2 (centres undefined)	0	0	49*	5
COc1cc(C(=O)/C=C/c2ccc(F)cc2)ccc1O	0	0	66*	-14
CN(CC1COCCO1)C(=O)c1cc(COc2ccc3ncccc3c2)on1 (centres undefined)	3	0	50*	1
Cc1ccccc1NC(=O)c1ccc(S(=O)(=O)Nc2cccc([N+](=O)[O-])c2)c(C)c1	2	0	-3	2
CC(C)CCNC(=O)CSc1nc(Nc2ccc3c(c2)OCO3)c2ccccc2n1	0	1	10	1
CC1(Cc2cccc(F)c2)C(=O)Nc2ccc(-c3cccnc3)cc21 (centres undefined)	4	0	40*	23
COc1cccc(CNCC2CCCO2)c1OC (centres undefined)	1	0	0	4
CCOC(=O)C1=C(C)N=c2s/c(=C\c3ccc(C(=O)OC)cc3)c(=O)n2C1c1ccc(OC)cc1 (centres undefined)	2	0	0	-2
CCNC(=O)CCCc1nc(-c2ccccc2Cl)no1	-1	0	36*	4
Cc1ccnc(NC(c2ccc3cccnc3c2O)c2sccc2C)c1 (centres undefined)	0	-1	30	22
CCSc1nnc(NC(=O)c2cc(Cl)ccc2Cl)s1	-1	0	3	2
OC[C@H]1O[C@@H](n2cnc3c(NCc4ccco4)ncnc32)[C@H](O)[C@@H]1O	1	0	74*	0
COc1cccc(/C=C2\SC(=S)NC2=O)c1OCC(=O)O	0	-1	-4	-2
Cc1ccc(C(=O)N/N=C/c2ccc(O)c(O)c2O)c(C)c1	0	-1	-16	57*
CCOC(=O)c1ccc(NC(=O)c2c(NCc3cccnc3)sc3c2CCC3)cc1	0	1	4	9
COc1cc(Nc2nccn3c(-c4cccc(CO)c4)cnc23)cc(OC)c1OC	0	0	3	-2
CCOc1cc(S(=O)(=O)NC2CC(C)(C)NC(C)(C)C2)c(C)cc1C	-1	0	-3	8
COCCNC(=O)c1cc2c(n(-c3ccc(C)cc3)c1=O)CC(C)(C)CC2=O	-1	0	-9	-2
Fc1ccc(Cn2cc(/C=N/n3cnnc3)c3ccccc32)cc1	-2	1	-2	18

Assay outcomes as filed in PubChem BioAssay.
